# CtBP-E1A inh = blocks the CtBP interaction with E1A. AlphaScreen GST-E1A/His-CtBP binding, 1536-well; hits give low values. activity change, % (no concentration beside the values). 340,000 tested, 0.49% active. AID 651724; in the data active means activity change below about -65%; inconclusive means mostly about -30% to -63%; further: on the % scale 0 is the no-effect control and ±100 the full control effect
#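 Steps: dispense buffer (Tris pH 8.0, NaCl 300 mM, TCEP 1 mM, BSA, Tween 20); add 5X protein mix (GST-E1A, His-CtBP, 125 nM each); pin 23 nL compound; 2 h at 37 °C, dark; add 5X beads (50 ug/mL); 1 h; read.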
# JMJD2A Tudor inh = JMJD2A Tudor domain (human) inhibition | O75164 | AlphaScreen JMJD2A-Tudor / H3K4me3 peptide binding | Potency, µM (titrated, usually from 114 µM), for inactives: at the highest dose activity change, negative = inhibition, most hits filed as inhibitors | 390,000 tested, 4.4% active | AID 504339; further: potency means the concentration at half of the fitted maximal effect; on the % scale 0 is the no-effect control and ±100 the full control effect; nearly all actives have a fitted effect of over 50% in size
# G9a block = blocks human histone lysine methyltransferase G9a; Q96KQ7; AID 504332; Potency, µM (doses to about 102 µM), for the others: top-dose activity, negative = inhibition, actives largely listed as inhibitors; G9a H3K9 monomethylation, AlphaScreen, 2 h; 350,000 tested, 8.8% active; further: potency means the concentration at half of the fitted maximal effect; on the % scale 0 is the no-effect control and ±100 the full control effect; nearly all actives have a fitted effect of over 75% in size
#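 G9a (20 nM) preincubated 15 min RT with compounds, then 500 nM biotinylated H3K9 peptide and 20 uM SAM added; 2 h RT reaction. Monomethyl-H3K9 product detected by AlphaScreen with anti-H3K9me1 antibody, streptavidin donor and anti-rabbit IgG acceptor beads.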
# Six1-Eya2 blk = Six1/Eya2 interaction inhibition | Q15475+O00167 | AlphaScreen GST-Six1/His-Eya2 binding, biochemical; hits give low values | activity change, % (no concentration beside the values) | 360,000 tested, 0.56% active | AID 651725; in the data active means activity change below about -65%; inconclusive means mostly about -30% to -63%; further: on the % scale 0 is the no-effect control and ±100 the full control effect
# Target sequence (O00167 whole entry, looked up): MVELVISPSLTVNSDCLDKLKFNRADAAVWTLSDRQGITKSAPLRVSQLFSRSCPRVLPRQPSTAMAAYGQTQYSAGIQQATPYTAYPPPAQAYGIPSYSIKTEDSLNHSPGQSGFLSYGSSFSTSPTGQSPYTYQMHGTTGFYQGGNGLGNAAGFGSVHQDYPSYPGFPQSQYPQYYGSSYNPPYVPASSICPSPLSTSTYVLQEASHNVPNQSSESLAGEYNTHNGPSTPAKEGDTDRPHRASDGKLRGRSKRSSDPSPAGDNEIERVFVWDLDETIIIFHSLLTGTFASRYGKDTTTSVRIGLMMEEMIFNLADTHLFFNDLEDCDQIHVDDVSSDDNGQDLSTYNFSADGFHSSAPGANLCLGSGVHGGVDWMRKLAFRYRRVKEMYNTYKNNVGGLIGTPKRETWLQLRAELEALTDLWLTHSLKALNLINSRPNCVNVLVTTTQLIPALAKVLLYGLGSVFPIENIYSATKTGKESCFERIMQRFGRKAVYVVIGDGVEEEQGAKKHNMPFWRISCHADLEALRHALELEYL
# Target sequence (Q15475 whole entry, looked up): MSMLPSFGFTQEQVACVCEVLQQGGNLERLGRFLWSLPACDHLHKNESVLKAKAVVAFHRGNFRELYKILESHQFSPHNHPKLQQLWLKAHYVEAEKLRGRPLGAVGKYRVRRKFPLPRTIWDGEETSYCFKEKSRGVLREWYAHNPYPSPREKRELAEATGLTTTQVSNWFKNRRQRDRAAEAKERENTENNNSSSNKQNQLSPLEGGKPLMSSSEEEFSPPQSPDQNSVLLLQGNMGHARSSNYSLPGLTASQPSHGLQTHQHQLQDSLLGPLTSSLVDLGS
#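 Homogeneous AlphaScreen proximity assay pairing GST-Six1 with His-tagged Eya2 (added as 5X mix: 250 nM and 500 nM) in 50 mM Tris pH 8.0, 300 mM NaCl, 1 mM TCEP. Glutathione donor and nickel acceptor beads; 1 h, 37 °C, dark.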
# HP1b chromo inh = HP1-beta chromodomain-methylated histone interaction inhibition; P83916; AlphaScreen HP1-beta / biotin-H3K9me3 peptide binding; Potency, µM (titrated, usually from 114 µM), inactives show at the highest dose activity change, negative = inhibition, most hits filed as inhibitors; 390,000 tested, 0.56% active; further: potency means the concentration at half of the fitted maximal effect; nearly all actives have a fitted effect of over 70% in size
#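 Compound inhibition of the preformed complex between 50 nM HP1-beta and 50 nM biotinylated H3K9me3 peptide was read by AlphaScreen. Buffer was PBS pH 7.4 with 0.01% Tween-20. Incubations ran 30 min at room temperature, with 10 ug/mL donor/acceptor beads.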
# BAZ2B inh = inhibitors of human BAZ2B bromodomain; Q9UIF8; AlphaScreen BAZ2B-H3K14Ac peptide displacement; Potency, µM (series often up to 114 µM), without a hit: at the highest dose activity change, negative = inhibition, hits mostly inhibitors; 360,000 tested, 4.4% active; AID 504333; further: potency means the concentration at half of the fitted maximal effect; on the % scale 0 is the no-effect control and ±100 the full control effect; nearly all actives have a fitted effect of over 60% in size
#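 AlphaScreen displacement: compounds (up to 110uM) incubated 30 min at room temperature with a preformed 50 nM BAZ2B/50 nM biotinylated H3K14Ac peptide complex in PBS pH 7.4 with Tween-20. Donor and acceptor beads at 10 ug/mL final added, 20 min light-protected before reading.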
# * hit, by the source's call; ? = inconclusive; / = not tested or not shown; [ ] = dose if it differs, or a comment. Rows were chosen to be rich in hits. Some 10% of all compounds tested hit in one or more screens of this group. Unless noted, the call rests on the fitted dose curve; in most records, active means well fitted inhibition curve with a large enough effect; inconclusive means small, poorly fitted or top-dose-only effect; inactive means no such curve, though single readings can be large or run the other way.
SMILES,CtBP-E1A inh,JMJD2A Tudor inh,G9a block,Six1-Eya2 blk,HP1b chromo inh,BAZ2B inh
CCOC(=O)c1c(NC(=O)c2cc(=O)c3c(C)cc(C)cc3o2)sc2c1CCC2,/,-13.5%,8.0%[59 µM],/,32.3%,2.1%
O=C(Nc1ccc(N2CCOCC2)cc1)c1cccc(-n2cnnc2)c1,-8.0,-14.6%,44.7µM*,-12.7,-11.1%,-22.1%
COc1ccc(-c2nc3scc(CCNS(=O)(=O)c4c(C)cc(C)cc4C)n3n2)cc1OC,/,-11.4%,-3.2%[59 µM],/,37.3%,-21.4%
CCOC(=O)N1CCN(c2cc(=O)n(-c3ccc(C)cc3)c(=O)[nH]2)CC1,0.6,-3.5%,50.1µM*,1.6,2.9%,/
CCC(=O)Nc1ccc(-c2nnc(SCC(=O)Nc3nccs3)n2C)cc1,-4.0,89.1µM*,39.8µM*,5.1,26.9%,-5.4%
Cc1cccc(C)c1N1C(=O)c2ccccc2NC(=O)C1C(=O)NCCc1ccccc1F (configuration not stated),3.8,/,/,1.8,/,/
COc1ccc(-c2cc(OC(=O)c3ccc(F)cc3)c3c(C)oc(C)c3c(=O)c2)cc1,/,/,25.1µM*,/,/,50.1µM*
N#Cc1nc(Nc2cc(F)cc(F)c2)c2ncn(CCCN3CCCC3)c2n1,/,-20.6%,/,/,/,/
Oc1ccc(Nc2nc(-c3ccccc3O)nc3ccccc23)cc1,/,?,50.1µM*,-12.9,27.2%,?
CCC(CO)Oc1cc(NCc2ccncc2)c2ncn(C(C)C)c2c1 (configuration not stated),4.3,-35.9%,/,-3.6,51.7%,/
Cn1cccc1/C=C(\C#N)C(N)=S,0.9,-23.5%,50.1µM*,-29.7,-16.8%,?
NS(=O)(=O)c1ccc(NNC(=O)c2ccc(F)cc2F)cc1,-0.7,-10.4%,11.2µM*,2.9,42.5%,-0.5%
O=C(Nc1ccc(Cl)cc1)[C@@H]1[C@@H]2C(=O)N(c3cccc(F)c3)C(=O)[C@@H]2[C@H]2C=CC=NN21,-6.6,?,8.91µM*,-6.6,-10.8%,-28.3%
O=[N+]([O-])c1ccc(C(O)CN2CCN(C/C=C/c3ccccc3)CC2)cc1 (configuration not stated),-4.5,-24.7%,-5.5%,9.2,3.2%[57 µM],-7.5%
COC(=O)/C=C1\OCc2cccc(C)c21,5.1,/,/,1.7,/,/
CCOC(=O)c1c(NC(=O)c2cccnc2Cl)sc(C(=O)N(C)C)c1C,-1.4,-12.8%,25.1µM*,5.3,-11.0%,0.2%
Cc1cc(C)nc(SCCc2ccncc2)n1,1.1,4.47µM*,3.98µM*,-1.9,21.2%,10.3%
O=C1C2C3C=CC(C3)C2C(=O)N1Cc1ccccc1 (configuration not stated),7.0,5.8%,-21.4%[12.7 µM],6.0,28.3%,-3.7%
COc1cc(N2CCCC2)c(OC)cc1/C=C1/NC(=S)NC1=O,9.2,-34.5%,22.4µM*,-15.0,-28.5%,?
O=C(CSc1ncn[nH]1)OCN1C(=O)c2ccccc2C1=O,6.6,-2.2%,35.5µM*,6.4,30.5%,-2.0%
Cc1ccc(C(=O)NC2(O)C(=O)c3ccccc3C2=O)cc1C,-19.5,-3.8%,50.1µM*,7.9,14.6%,-19.6%
COCc1nc2ccccc2n1CCOc1cccc(C)c1,/,-9.6%,10.9%[59 µM],/,10.7%,8.7%
CCOC(=O)Cc1ccc(NC(=O)Nc2cc3c(cc2N2CCCCC2)n(C)c(=O)n3C)cc1,/,-30.5%,-4.7%[59 µM],/,10.2%,2.4%
Cc1sc(NC(=O)C2CCCCC2C(=O)O)c(C(N)=O)c1-c1ccccc1 (configuration not stated),2.1,-16.0%,35.5µM*,5.6,-9.0%,-1.6%
Cc1cc(C)n2c(Nc3ccccc3)c(-c3ccc(C)o3)nc2n1,/,-33.3%,/,/,6.0%,/
CCOc1ccc(C(=O)CN2CCN(S(=O)(=O)c3ccc(Br)cc3)CC2)cc1,7.3,-6.9%,31.6µM*,-8.0,62.2%,-35.6%
